Experimental data taken from the supplement of paper PMC3414501.
Counter-ions that a name gives are not always drawn.

Tested on: S. cerevisiae AD1-9 (efflux-pump deficient), vegetative growth in YPD; in the data active = 2 or more and inactive = the rest
Test: growth sensitivity score (doubling time z-score vs DMSO controls); higher = slower growth, strongly negative scores also mark growth inhibition (complete suppression), active = hit call of the paper
Procedure, shortened: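 Rich medium in microtiter plates was seeded with Saccharomyces cerevisiae strains BY4741 and AD1-9 at an OD600 of 0.065, and compounds were added as a 1:100 dilution of DMSO stock. A Tecan GENios reader recorded optical density every 15 min for 24 hours, with eight solvent-only wells in each experiment. Average doubling time was the time to reach a set generation point divided by generation number. The growth sensitivity score was the compound mean minus the solvent-only mean, divided by the solvent-only standard deviation.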

| Compound | growth sensitivity score |
| --- | --- |
| CC(C(O)c1ccc(O)cc1)N1CCC(Cc2ccccc2)CC1 (stereo unspecified) [Ifenprodil] (stock concentration (mM, diluted 1:100): 9.2) | 44.9 (active) |
| Cc1nc2ccccn2c(=O)c1CCN1CCC(C(=O)c2ccc(F)cc2)CC1 [Pirenperone] (stock concentration (mM, diluted 1:100): 10) | -0.84 (inactive) |
| CNCC[C@@H](Oc1ccccc1C)c1ccccc1 [Atomexetine hydrochloride] (stock concentration (mM, diluted 1:100): 8.7) | 5.57 (active) |
| CC(C)(C)NC(=O)[C@@H]1C[C@@H]2CCCC[C@@H]2CN1C[C@@H](O)[C@H](Cc1ccccc1)NC(=O)[C@H](CC(N)=O)NC(=O)c1ccc2ccccc2n1 [Saquinavir mesylate] (stock concentration (mM, diluted 1:100): 8.8) | -2.2 |
| OCc1cc(C(O)CNCCCCCCOCCCCc2ccccc2)ccc1O (stereo unspecified) [Salmeterol] (stock concentration (mM, diluted 1:100): 10) | 41.2 (active) |
| CCCCC[C@H](O)/C=C/[C@H]1[C@H](O)CC(=O)[C@@H]1CCCCCCC(=O)O [Prostaglandin E1] (stock concentration (mM, diluted 1:100): 10) | 0.11 (inactive) |
| C=CC1=C(C(=O)O)N2C(=O)[C@@H](NC(=O)/C(=N\O)c3csc(N)n3)[C@H]2SC1 [Cefdinir] (stock concentration (mM, diluted 1:100): 10) | -1.07 (inactive) |
| CCC(C)n1ncn(-c2ccc(N3CCN(c4ccc(OCC5COC(Cn6cncn6)(c6ccc(Cl)cc6Cl)O5)cc4)CC3)cc2)c1=O (stereo unspecified) [Itraconazole] (stock concentration (mM, diluted 1:100): 10.1) | 21.4 (active) |
| Nc1ccn([C@H]2CC[C@@H](CO)O2)c(=O)n1 [Zalcitabine] (stock concentration (mM, diluted 1:100): 10) | -0.86 (inactive) |
| CC(C)(C)NCC(O)c1ccc(O)c(CO)c1 (stereo unspecified) [Salbutamol sulfate] (stock concentration (mM, diluted 1:100): 9.7) | -1.51 (inactive) |
| CC(=O)NC[C@H]1CN(c2ccc(N3CCOCC3)c(F)c2)C(=O)O1 [Linezolide] (stock concentration (mM, diluted 1:100): 10) | 2.05 (active) |
| CC(=O)OCC(CCn1cnc2cnc(N)nc21)COC(C)=O [Famciclovir] (stock concentration (mM, diluted 1:100): 10) | -0.2 (inactive) |
| Cc1ncc([N+](=O)[O-])n1CC(C)O (stereo unspecified) [Secnidazole] (stock concentration (mM, diluted 1:100): 10) | -0.44 (inactive) |
| CC1=Nc2ccc(Cl)cc2S(=O)(=O)N1 [Diazoxide] (stock concentration (mM, diluted 1:100): 10) | 0.08 (inactive) |
| CC(C)(C)C(O)/C=C/c1ccc2c(c1)OCO2 (stereo unspecified) [Stiripentol] (stock concentration (mM, diluted 1:100): 10) | 5.27 (active) |
| O=c1c(-c2ccccc2)c1-c1ccccc1 [Diphenylcyclopropenone] (stock concentration (mM, diluted 1:100): 10) | 110 (active) |
| COCCCOc1ccnc(C[S+]([O-])c2nc3ccccc3[nH]2)c1C (stereo unspecified) [Rabeprazole] (stock concentration (mM, diluted 1:100): 10.6) | 31.5 (active) |
| COC(=O)C1=C(C)NC(C)=C(C(=O)OC)C1c1ccccc1[N+](=O)[O-] [Nifedipine] (stock concentration (mM, diluted 1:100): 10.7) | 60 (active) |

| Compound | growth sensitivity score |
| --- | --- |
| Fc1ccc([C@@H]2CCNC[C@H]2COc2ccc3c(c2)OCO3)cc1 [Paroxetine] (stock concentration (mM, diluted 1:100): 8.8) | 118 (active) |
| CC(C)[C@H]1CC[C@H](C(=O)N[C@H](Cc2ccccc2)C(=O)O)CC1 [Nateglinide] (stock concentration (mM, diluted 1:100): 10) | 0.63 (inactive) |
| C[C@@H]1CN(CCCn2c3ccccc3c3ccccc32)C[C@H](C)N1 [Rimcazole] (stock concentration (mM, diluted 1:100): 10.1) | 20.3 (active) |
| COc1ccc(CC(C)NCC(O)c2ccc(O)c(NC=O)c2)cc1 (stereo unspecified) [Formoterol fumarate dihydrate] (stock concentration (mM, diluted 1:100): 7) | -0.7 (inactive) |
| CN1C(=O)CC[C@H]1c1cccnc1 [Cotinine] (stock concentration (mM, diluted 1:100): 10) | 1.38 (inactive) |
| O=c1c(O[C@@H]2O[C@H](CO)[C@H](O)[C@H](O)[C@H]2O)c(-c2ccc(O)c(O)c2)oc2cc(O)cc(O)c12 [Hyperoside] (stock concentration (mM, diluted 1:100): 8.8) | 0.09 (inactive) |
| COc1cc2nc(N(C)CCCNC(=O)C3CCCO3)nc(N)c2cc1OC (stereo unspecified) [Alfuzosin] (stock concentration (mM, diluted 1:100): 10) | -1.12 (inactive) |
| Cc1c(O)c(=O)ccn1C [Deferiprone] (stock concentration (mM, diluted 1:100): 10) | -1.63 (inactive) |
| COC(=O)C1=C(C)NC(C)=C(C(=O)OC(C)C)C1c1cccc2nonc12 (stereo unspecified) [Isradipine] (stock concentration (mM, diluted 1:100): 9.9) | 137 (active) |
| CC12CC3CC(C)(C1)CC(N)(C3)C2 [Memantine hydrochloride] (stock concentration (mM, diluted 1:100): 8.3) | -0.36 (inactive) |
| CC(=O)SCC(Cc1ccccc1)C(=O)NCC(=O)OCc1ccccc1 (stereo unspecified) [Acetorphan] (stock concentration (mM, diluted 1:100): 10) | 22.1 (active) |
| CCN(CC)CC(=O)Nc1c(C)cccc1C [Lidocaine] (stock concentration (mM, diluted 1:100): 9.6) | -0.9 (inactive) |
| CC(C)NCC(O)COc1ccc(COCCOC(C)C)cc1 (stereo unspecified) [Bisoprolol fumarate] (stock concentration (mM, diluted 1:100): 8.5) | -0.36 (inactive) |
| CC(C)NCC(O)c1ccc(NS(C)(=O)=O)cc1 (stereo unspecified) [Sotalol hydrochloride] (stock concentration (mM, diluted 1:100): 8.8) | -0.51 (inactive) |
| CCCN[C@H]1CCc2nc(N)sc2C1 [Pramipexole] (stock concentration (mM, diluted 1:100): 10) | 51 (active) |
| O=C(CCCN1CCC(O)(c2ccc(Cl)cc2)CC1)c1ccc(F)cc1 [Haloperidol] (stock concentration (mM, diluted 1:100): 10) | 22.7 (active) |
| O=C(O[C@@H]1C[C@@H]2C[C@H]3C[C@H](C1)N2CC3=O)c1c[nH]c2ccccc12 [Dolasetron mesylate] (stock concentration (mM, diluted 1:100): 10.4) | -0.71 (inactive) |
| CC(CCCCC(=O)Nc1ccc(C(F)(F)F)cc1)NCCc1cnc[nH]1 (stereo unspecified) (stock concentration (mM, diluted 1:100): 10) | 1.41 (inactive) |
